# MEKK3 PB1 HTS: modulators (inhibitors or enhancers) of MEK5 binding to human MEKK3 PB1 domain; Q99759; bead-based flow cytometry, Alexa488-MEK5 binding to MEKK3; actives lie on both sides; 0 = blocked by unlabeled MEK5, 100 = vehicle; binding response (% of control), % at 10 µM; 290,000 tested, 1.4% active; AID 1529;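 active = binding response more than 3 SD above or below the average of its plate-row segment, actives on both sides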;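 also: Alexa488 bead fluorescence after subtracting the streptavidin-only scavenger bead signal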
# MEKK2mut PB1 HTS: signal of MEK5 binding to mutant human MEKK2 PB1 domain; AID 1530; 290,000 tested, 0.35% active; bead flow cytometry, Alexa488-MEK5 binding to MEKK2 mutant; percent response, % at 10 µM; in the data active = percent response above about 24%, passing the limit was not always enough
# Beta2AR agonist: human beta-2 adrenergic receptor agonism by FAP; P07550; Am2.2-beta2AR cells, FAP receptor internalization, flow cytometry; response, % (test concentration not listed); 340,000 tested, 0.43% active;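 active = response above a set limit, near 3 SD of response in nonfluorescent compounds, cut at about 42% in these data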
# GRK2 aptamer HTS: inhibitors of human GRK2 displacing RNA aptamer. P25098. bead flow cytometry, FAM-aptamer displacement from GRK2. inhibition of aptamer binding, % at 10 µM. 330,000 tested, 0.59% active. AID 488847;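 active = inhibition of aptamer binding above 40%, roughly 3 SD of noise, on plates passing a quality check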;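 also: median bead fluorescence of bound FAM aptamer so fluorescent compounds give negative values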
# Target sequence (P25098 whole entry, looked up): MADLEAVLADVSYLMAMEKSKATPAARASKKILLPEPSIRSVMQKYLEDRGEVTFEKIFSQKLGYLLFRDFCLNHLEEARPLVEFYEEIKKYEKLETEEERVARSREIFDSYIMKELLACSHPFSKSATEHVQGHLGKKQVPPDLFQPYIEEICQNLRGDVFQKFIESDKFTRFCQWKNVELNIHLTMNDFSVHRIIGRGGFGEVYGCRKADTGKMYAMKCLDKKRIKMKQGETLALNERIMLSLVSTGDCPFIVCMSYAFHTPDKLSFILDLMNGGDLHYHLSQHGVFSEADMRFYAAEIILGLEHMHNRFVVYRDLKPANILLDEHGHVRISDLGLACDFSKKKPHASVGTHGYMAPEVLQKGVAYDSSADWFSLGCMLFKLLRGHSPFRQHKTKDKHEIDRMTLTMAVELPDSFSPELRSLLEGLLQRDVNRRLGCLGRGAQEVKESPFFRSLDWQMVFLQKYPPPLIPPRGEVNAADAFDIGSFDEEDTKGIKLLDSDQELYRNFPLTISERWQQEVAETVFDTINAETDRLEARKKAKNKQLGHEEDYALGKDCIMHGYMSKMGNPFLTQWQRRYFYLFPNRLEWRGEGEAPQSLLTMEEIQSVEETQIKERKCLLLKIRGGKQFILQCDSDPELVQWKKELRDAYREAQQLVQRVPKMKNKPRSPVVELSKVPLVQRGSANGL
# MEKK2wt PB1 HTS: raises or lowers MEK5 binding to wildtype human MEKK2 PB1 domain. Q9Y2U5. bead flow cytometry, Alexa488-MEK5 binding to MEKK2 WT; actives lie on both sides. binding response (% of control), % at 10 µM. 290,000 tested, 1.1% active; in the data active = binding response below about 67% or above about 130%
# MEKK2wt confirm: raises or lowers MEK5 binding to wildtype human MEKK2, retest. shares compounds with MEKK3 PB1 HTS. bead flow cytometry, Alexa488-MEK5 binding to MEKK2 WT; actives lie on both sides. binding response (% of control), % at 10 µM. 5,900 tested, 2.4% active. AID 1892; in the data active = binding response below about 16% or above about 210%; inactive = in between
# MEKK2mut-MEK5: signal of MEK5 binding to mutant human MEKK2, retest. shares compounds with MEKK3 PB1 HTS. bead flow cytometry, Alexa488-MEK5 binding to MEKK2 mutant. percent response, % at 10 µM. 5,900 tested, 2% active. AID 1893; in the data active = percent response mostly above about 71%, no sharp cut-off; inactive = mostly below about 38%;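 also: higher means compound restores mutant binding toward wildtype level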
# MEKK3-MEK5 inh: confirmation of inhibitors of MEK5 binding to human MEKK3; shares compounds with MEKK3 PB1 HTS; bead flow cytometry, Alexa488-MEK5 binding to MEKK3; active compounds read low; binding response (% of control), % at 10 µM; 5,900 tested, 1.8% active; AID 1894;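 active = binding response below 72% of control, or above a set upper limit, though filed actives all read lower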;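 also: 100% = DMSO only wells and 0% = binding blocked by excess unlabeled MEK5; lower values mean stronger disruption of MEK5 binding to MEKK3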
# The depositor's hits bear a star; i = inactive; / = no result shown; ! = a repeat was not active; [ ] = another dose, or the depositor's remark. The list is not random: actives were taken first. Their share in the collection is about 2.9%.
SMILES,MEKK3 PB1 HTS,MEKK2mut PB1 HTS,Beta2AR agonist,GRK2 aptamer HTS,MEKK2wt PB1 HTS,MEKK2wt confirm,MEKK2mut-MEK5,MEKK3-MEK5 inh
O=C1NC(=Nc2ccccc2)/C(=C/c2ccco2)S1,132*,-1,-12,2,100,99,-3,102
Cc1ccc(C)c2c1cc(C)c1nnc(SCC(=O)c3cccs3)n12,148*,4,-9,0,112,99,-6,97
C(=C\c1ccccc1)/CN1CCN(C(c2ccccc2)c2ccccc2)CC1,109,14,1,0,165*,162,24,103
CC(=O)C1=C(O)C(=O)N(c2ccc(S(=O)(=O)Nc3nccs3)cc2)C1c1ccc([N+](=O)[O-])cc1 (configuration not stated),57*[inhibitor],-47,2,2,62*[inhibitor],103,4,105
CN1CCN(c2ccc(C(F)(F)F)cc2NC(=O)Nc2ccccc2)CC1,109,18,17,0,150*,159,39,110
CCCCCCNC1=NCCS1,/,/,2,3,/,/,/,/
Cc1cc(C)nc(SCc2cc(=O)c(OC(=O)c3ccco3)co2)n1,113,-1,9,0,101,/,/,/
CCCCn1c(N)c(N(CC(C)C)C(=O)c2cc(-c3ccc(F)cc3)nc3ccccc23)c(=O)[nH]c1=O,/,/,-2,2,/,/,/,/
CCOC(=O)CNC(=O)C(CC(N)=O)NC(=O)OC(C)(C)C (configuration not stated),101,4,-1,0,102,/,/,/
O=C(C(=O)N1CCc2ccccc2C1)c1cn(CC(=O)N2CCCC2)c2ccccc12,131*,2,-5,0,110,101,2,103
CCC(C(=O)OCC(=O)N1C(C)CCCC1C)c1ccccc1 (configuration not stated),99,3,/,0,103,/,/,/
CNc1nc(-c2c[nH]c3ccccc23)cs1,94,2,6,0,-4.0*[inhibitor],-5.0*[inhibitor],-5,91
O=C(NC1CCCCCC1)C1CCC(=O)N(Cc2ccccc2F)C1 (configuration not stated),102,0,-8,5,108,/,/,/
O=C(CN(Cc1ccco1)C(=O)c1ccc(Cl)cc1)Nc1c(Cl)cc(Cl)cc1Cl,98,0,7,0,99,/,/,/
Cc1ccc(-n2cc(CN(C)CCc3cn[nH]c3)c(-c3cccc(C)c3)n2)cc1,100,47,-3,0,158*,119,8,107
O=C(N/N=C/c1ccc(F)cc1)c1c(O)c2ccccc2[nH]c1=O,99,14,7,0,99,/,/,/
O=C(CCCn1c(=O)[nH]c2ccsc2c1=O)N1CCN(Cc2ccc3c(c2)OCO3)CC1,102,1,-21,39,98,/,/,/
COc1ccc(C(=O)OCC(=O)c2ccc(F)cc2)cc1OC,/,/,-1,3,/,/,/,/
COCc1[nH]nc2c1C1(C(=O)N(C)c3ccccc31)C(C#N)=C(N)O2 (configuration not stated),79*[inhibitor],-5,5,0,79,106,4,103
CC(Oc1ccc(C#N)cc1)C(=O)NC1CCCC1 (configuration not stated),/,/,2,3,/,/,/,/
CCOCCc1c(O)nc(SCCOc2ccc(C)c(C)c2)[nH]c1=O,98,-14,0,1,90,/,/,/
CCN(CC)CCCN(C(=O)c1ccc(Br)cc1)c1nc(-c2ccc(OC)cc2)cs1,100,24*,12,0,176*,152,21,78
CC(C)NCC(O)c1ccc(NS(C)(=O)=O)cc1 (configuration not stated),122*!,6,/,3,119,101,-5,99
COc1ccc(S(=O)(=O)N2CCOCC2)cc1NC(=O)COc1ccc(C)cc1,/,/,4,0,/,/,/,/
COc1ccc(N(C)S(=O)(=O)c2cccc(C(=O)NCC(c3cccs3)N(C)C)c2)cc1 (configuration not stated),/,/,3,0,/,/,/,/
SMILES,MEKK3 PB1 HTS,MEKK2mut PB1 HTS,Beta2AR agonist,GRK2 aptamer HTS,MEKK2wt PB1 HTS,MEKK2wt confirm,MEKK2mut-MEK5,MEKK3-MEK5 inh
O=C(NCCN1CCN(Cc2ccccc2)CC1)Nc1cc(Cl)cc(Cl)c1,106,34,16,0,139*,144,31,108
COc1ccccc1CNC(=O)COC(=O)c1ccc(C)c(S(=O)(=O)N2CCOCC2)c1,/,/,11,1,/,/,/,/
COc1ccc(NCC(=O)NN=C2CCS(=O)(=O)c3ccc(F)cc32)cc1,/,/,/,1,/,/,/,/
CCCCNC(=O)n1c(SC)nc2ccccc21,111,9,-11,0,106,/,/,/
Cc1ccc(S(=O)(=O)N2CCCC2C(=O)NCCc2ccccc2)cc1 (configuration not stated),97,-9,-3,0,94,/,/,/
O=C(NCc1nc2ccccc2[nH]1)C1=C[C@H](C2CC2)C[C@H](OCCCCO)O1,79*[inhibitor],-3,-7,1,94,96,0,103
CCN(CC)S(=O)(=O)c1ccc(C)c(NC(=O)CN2CCN(C)CC2)c1,100,-4,4,2,97,/,/,/
Cc1cc(NC(=O)Cn2nnc(-c3ccccc3N)n2)no1,123,0,-18,5,102,/,/,/
CN1CCN(C(=O)N2c3ccccc3C=Cc3ccccc32)CC1,0.0*[inhibitor],-26,6,1,0.0*[inhibitor],107,4,103
CC1=NNC(=O)C1C(c1ccccc1)C1C(=O)NN=C1C (configuration not stated),129*,1,/,4,113,97,-6,101
CCOC(=O)CSC1=N/C(=C\c2cc(OC)c(OC)c(OC)c2)C(=O)N1C,153*,1,0,0,106,97,-8,101
COc1cccc(NC(=O)CSc2nnc(-c3ccc(C)cc3)o2)c1,82*[inhibitor],-6,5,0,84,104,3,102
O=C(CSc1ccccc1C(=O)O)NCc1ccccc1,95,-1,-4,0,94,/,/,/
CC(C)c1ccccc1NC(=O)COC(=O)C1(C)CC1(Cl)Cl (configuration not stated),92,-12,4,0,83,/,/,/
CC1(C)CC(=O)C2=C(C1)OC(N)=C([N+](=O)[O-])C2c1ccc(F)cc1 (configuration not stated),137*,27,5,0,137,106,3,102

# High-throughput results: PubChem, NMMLSC
